Experimental findings from PubChem BioAssay AID2235 (The Scripps Research Institute Molecular Screening Center, 2010) are described below.

The structures appear in SMILES notation. The campaign covered roughly 320,000 compounds. About 2,800 (0.88%) were called active.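 The calls were made as follows: active = inhibition above the mean inhibition of all tested compounds plus 3 SD, computed separately for each screening campaign (cut at about 15% in these data); inactive = the rest.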 The sample as a whole holds a higher share of actives than the screen did.

Broadly, the inhibition is the change of the read-out against control, counted positive when it falls.

The target of the experiment is Serine/threonine-protein phosphatase PP1-alpha catalytic subunit (Homo sapiens) (UniProt P62136). Description: inhibition of human PP1 catalytic subunit – biochemical, fluorescence, OMFP substrate, single point, counter-screen for PP5 inhibitor project, primary screen (AID 2235). Particulars: purified PP1alpha, at 6.7 µM, active compounds read high.
Chain of Serine/threonine-protein phosphatase PP1-alpha catalytic subunit (Homo sapiens) (P62136 whole entry, looked up): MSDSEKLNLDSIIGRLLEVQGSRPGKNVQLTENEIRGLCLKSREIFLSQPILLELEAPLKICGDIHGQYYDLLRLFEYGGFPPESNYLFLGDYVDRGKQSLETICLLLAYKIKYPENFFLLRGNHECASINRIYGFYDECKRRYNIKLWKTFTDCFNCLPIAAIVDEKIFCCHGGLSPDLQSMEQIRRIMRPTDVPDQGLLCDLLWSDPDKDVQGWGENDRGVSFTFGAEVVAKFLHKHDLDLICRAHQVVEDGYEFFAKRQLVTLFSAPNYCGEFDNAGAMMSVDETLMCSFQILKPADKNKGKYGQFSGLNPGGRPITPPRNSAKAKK
In the case of `NS(=O)(=O)c1ccc(CCNC(=O)COC(=O)COc2cccc(C(F)(F)F)c2)cc1`, the inhibition is -0.82% (inactive).

Regarding `Nn1c(SCc2ccccc2)nnc1C1CCCCC1`, the inhibition was -2.09% (inactive).

In the case of `COc1cc(N2C(=O)CSC2=S)cc(OC)c1OC`, the inhibition was -0.27% (inactive).

For `COc1cc(S(=O)(=O)Nc2ncn[nH]2)ccc1Cl`, the inhibition was -0.04% (inactive).

As to `COc1cccc(/C=N/Nc2cc(C)nc(-c3ccccc3O)n2)c1O`, the inhibition was 6.15% (inactive).

For `O=[N+]([O-])/C=C/c1ccc2c(ccn2Cc2ccccc2)c1`, the inhibition is 18.3% (active).

`O/N=C(\c1ccc2c(c1)OCCO2)C1CCCCC1`: the inhibition is 0.46% (inactive).

`CSc1ccc(/C=N\NC(=O)COc2ccc(Cl)cc2Br)cc1`: the inhibition is 45.6% (active).

In the case of `COc1ccc2nc(NC(=O)c3ccc(Br)s3)sc2c1`, the inhibition is 3.31% (inactive).

`O=C(O)c1ccccc1OCc1ccccc1Cl`: the inhibition was -3.14% (inactive).

With `O=C(c1ccc(Cl)c(S(=O)(=O)N2CCCCCC2)c1)N1CCN(c2ccc(O)cc2)CC1`, the inhibition was 5.02% (inactive).

As for `CCCN(CC(=O)Nc1ccc(OC)c(OC)c1)CC(=O)Nc1ccc(F)c(F)c1F`, the inhibition is -0.52% (inactive).

Take `CC(C)OC(=O)c1cc(NC(=O)C2C3CCC(O3)C2C(=O)O)cc(C(=O)OC(C)C)c1` (stereo not drawn): the inhibition was 48.8% (active).

On to `CSc1ccc(/C=N/NC(=O)c2cccc(Cl)c2)cc1`, for which the inhibition was -0.88% (inactive).

Turning to `O=C(CN1CCN(Cc2ccccc2)CC1)NC(c1ccccc1)c1ccccc1`, the inhibition is 10.6% (inactive).

Regarding `CCc1ccc(-c2nn(-c3ccccc3C)cc2C(=O)N2CCN(C3CCS(=O)(=O)C3)CC2)cc1` (stereo not drawn), the inhibition is -1.65% (inactive).

As for `CSc1ccccc1NC(=O)c1cc(C2CC2)on1`, the inhibition is 0.1% (inactive).

With `COC(=O)c1ccc(-n2cnc3ccccc32)nc1`, the inhibition was 1.21% (inactive).

For the compound `Cc1cc(Nc2cccc(F)c2)n2ncnc2n1`, the inhibition is -2.78% (inactive).

For `COc1ccc(/C=C2\SC(=S)N(CCCC(=O)NC3CCCC3)C2=O)cc1OC`, the inhibition is 3.46% (inactive).

As for `O=C1C2N=NN(CC(=O)N3N=C(c4cccc5ccccc45)CC3c3ccccc3)C2C(=O)N1c1ccccc1` (stereo not drawn), the inhibition was 30.5% (active).

`COc1ccccc1NC(=O)CSc1nc2sc3c(c2c(=O)n1-c1ccccc1)CCN(C)C3`: the inhibition is 21.4% (active).

Take `Cc1ccc(NC(=O)CSc2nnc(-c3cnccn3)n2Cc2ccco2)cc1C`: the inhibition was 1.95% (inactive).

Take `NC(N)=N/N=C/c1ccc(OCc2ccc(Cl)cc2Cl)cc1`: the inhibition is 37.2% (active).

Regarding `Cc1ccc(-c2nn(-c3ccccc3)cc2CN(Cc2ccccc2)C(=O)CCC(=O)O)o1`, the inhibition was -2.67% (inactive).

`O=C(Nc1ccc(S(=O)(=O)Nc2nccs2)cc1)c1cc(-c2ccncc2)nc2ccccc12`: the inhibition is 27.5% (active).

For the compound `CCn1c(COc2cccc(OC)c2)nnc1SCC(=O)N1CCOCC1`, the inhibition was -1.11% (inactive).

Consider `CCCC[C@H]1COCCS(=O)(=O)N1Cc1cccc(Cl)c1`, for which the inhibition was -6.26% (inactive).

Take `Cc1nn(-c2ccc([N+](=O)[O-])cc2)c(N)c1-c1ccccc1`: the inhibition was -0.19% (inactive).

Consider `CCCOc1ccc(C2C(C(=O)c3ccc(C)o3)=C(O)C(=O)N2CCCn2ccnc2)cc1` (stereo not drawn), for which the inhibition is 33.5% (active).

Take `N#CC1=C(N)Oc2c(ccc3cccnc23)C1c1ccncc1` (stereo not drawn): the inhibition was -1.75% (inactive).

For the compound `CCOc1ccc(NC(=O)CN(C)CC(=O)NC(C)c2ccccc2)cc1OCC` (stereo not drawn), the inhibition was -1.29% (inactive).

For the compound `COc1ccc(NC(=O)CNC(=O)Cc2ccccc2)cc1OC`, the inhibition was -3.57% (inactive).

`CCOc1cc(-c2nc3cc(C)ccn3c2NCC2CCCO2)ccc1O` (stereo not drawn): the inhibition is -2.03% (inactive).

With `O=C(O)c1cc([N+](=O)[O-])c(Nc2cccc3ccccc23)c([N+](=O)[O-])c1`, the inhibition was 3.7% (inactive).

As for `COc1cc(C(C)=O)ccc1OC(C)C(=O)Nc1ccc(S(=O)(=O)N2CCCC2)cc1` (stereo not drawn), the inhibition is -2.63% (inactive).

Take `O=C1N=C(N2CCCC2)S/C1=C\c1cccc(Br)c1`: the inhibition is -0.89% (inactive).

Take `COC(=O)Nc1ccc(S(=O)(=O)Nc2cc(OC)nc(OC)n2)cc1`: the inhibition was 0.14% (inactive).

For the compound `COc1cc(C(C(=O)NC2CCCC2)N(Cc2ccccc2)C(=O)c2snc(C(N)=O)c2N)ccc1O` (stereo not drawn), the inhibition is -0.55% (inactive).

`O=C(NCc1cccs1)c1cc(-c2ccccn2)nc2ccc(Br)cc12`: the inhibition is 0.34% (inactive).

Consider `Cc1cc(Nc2ccc(Br)cc2F)n2ncnc2n1`, for which the inhibition was -2.4% (inactive).

As to `COc1ccc(-n2nc3c(N4CCC(C(=O)NCc5ccccc5)CC4)nnc(C)c3c2C)cc1`, the inhibition was 4.6% (inactive).

`CCC(c1nnnn1Cc1ccco1)N(CCc1ccccc1)Cc1cc2cccc(C)c2[nH]c1=O` (stereo not drawn): the inhibition is 7.62% (inactive).

Consider `O=C(Nc1nnc(-c2ccccc2)o1)c1cc(-c2cccs2)nc2ccccc12`, for which the inhibition was 34.7% (active).

`CCOc1ccc2sc(NS(=O)(=O)c3ccc(N)cc3)nc2c1`: the inhibition is 1.47% (inactive).

Take `O=C(CSc1ccccc1F)NC1CCS(=O)(=O)C1` (stereo not drawn): the inhibition is -3.59% (inactive).

`CC(NCc1ccccc1OC1CCCC1)c1ccccc1` (stereo not drawn): the inhibition was -3.47% (inactive).

On to `Cc1cc(NC(=O)CSCc2nc(-c3cccc(Cl)c3)oc2C)no1`, for which the inhibition is 0.91% (inactive).

For the compound `C/C(=N/NC(=O)CCc1ccccc1)c1ccco1`, the inhibition was -1.45% (inactive).

`Cc1cccc2cc(CN(C(=O)c3cccs3)c3ccccc3)c(=O)[nH]c12`: the inhibition is 1.24% (inactive).

In the case of `CCCCn1c(N)c(N(CCOC)C(=O)c2cccc(OCc3ccccc3)c2)c(=O)[nH]c1=O`, the inhibition is -1.96% (inactive).

With `COc1ccccc1NS(=O)(=O)N(C)C`, the inhibition is 6.89% (inactive).

`CCc1cccc(NC(=O)COC(=O)C2CCN(c3ccc(C(F)(F)F)cn3)CC2)c1`: the inhibition is 3.82% (inactive).

As for `Oc1ccc(C2Nc3cccc4cccc(c34)N2)cc1`, the inhibition is 30.9% (active).

For `COc1ccc(-c2nnc(SCC(=O)Nc3cccnc3Cl)n2C)cc1`, the inhibition was -4.29% (inactive).

Consider `O=C(CSc1nc2ccccc2c(=O)n1CCCO)NC1CC1`, for which the inhibition was -4.92% (inactive).

Take `COc1ccc2c(c1)c(C(=O)N/N=C/c1cccs1)c(C)n2C`: the inhibition is -3.65% (inactive).

`COc1ccc(CN2CCNC(=O)C2CC(=O)NCc2cn[nH]c2-c2ccccc2)c(F)c1` (stereo not drawn): the inhibition was 3.63% (inactive).

For the compound `COc1ccc(/C=N/NC(=O)Nc2ccc3nsnc3c2)c(OC)c1`, the inhibition was 15.8% (active).

With `Cc1cc(C)c(-c2csc(NC(=O)CCCc3nc4ccccc4c(=O)[nH]3)n2)c(C)c1`, the inhibition was 1.77% (inactive).

On to `O=C(NCCc1ccccc1)C1CCC(Cn2c(=O)c3ccccc3n(Cc3cccnc3)c2=O)CC1` (stereo not drawn), for which the inhibition is -0.9% (inactive).

For `COc1ccccc1N1CCN(S(=O)(=O)c2ccc3c(c2)NC(=O)CS3)CC1`, the inhibition was 5.88% (inactive).

On to `CCCCn1c(SCc2ncc(-c3ccccc3)o2)nc2cc(S(N)(=O)=O)ccc21`, for which the inhibition was 17.9% (active).

For `Cc1cc2nc3c(=O)n(Cc4ccccc4)c(=O)[nH]c3nc2cc1N`, the inhibition is 2.81% (inactive).

With `Cc1nc2c(C(=O)NCc3ccc4c(c3)OCO4)c[nH]n2c(=O)c1Cc1ccccc1F`, the inhibition was 42.6% (active).

Take `Cc1c(NC(=O)CN2C(=O)C(=O)N(Cc3ccccc3)C2=O)c(=O)n(-c2ccccc2)n1C`: the inhibition is -2.42% (inactive).

With `CCCCn1c(SCC(=O)N2CCCC2=O)nc2cc(S(N)(=O)=O)ccc21`, the inhibition was 2.2% (inactive).

Regarding `Cc1noc(/C=C/c2ccco2)c1S(=O)(=O)N1CCC(C(=O)Nc2ccc(Cl)cn2)CC1`, the inhibition was 0.73% (inactive).

With `O=C(N/N=C\C1CC=CCC1)c1ccc(Br)o1` (stereo not drawn), the inhibition is 2.42% (inactive).

As for `C#CCOCCOCCOCCNc1nc(N2CCN(C(=O)CCCCCCCCCCNC(=O)[C@H]([C@@H](C)CC)n3cc(CCCCN=C(N)N)nn3)CC2)nc(N2CCN(C(=O)CCCCCCCCCCNC(=O)[C@H](CO)n3cc(CCCSC)nn3)CC2)n1`, the inhibition is 53.8% (active).

With `Cc1ccc(O)c(CNc2nc3ccccc3n2C)c1`, the inhibition is -1.3% (inactive).

For `COc1ccc(CNC(=O)C(c2ccc(O)cc2)N(Cc2ccco2)C(=O)c2snc(C(N)=O)c2N)cc1` (stereo not drawn), the inhibition is 4.97% (inactive).

For the compound `CC(c1nnc(SCC(=O)Nc2sccc2C#N)n1-c1ccc(Cl)cc1)N(C)C` (stereo not drawn), the inhibition is -0.51% (inactive).

Take `O=C(COC(=O)c1ccccc1SCC(=O)N1CCCC1)Nc1ccccc1OC(F)F`: the inhibition is -0.81% (inactive).

Turning to `COc1ccc(N(CC(=O)N/N=C/c2cccc3c2OCCO3)S(=O)(=O)c2ccc(NC(C)=O)cc2)cc1`, the inhibition was 4.91% (inactive).

As to `Cc1cc(S(=O)(=O)NCC(C)C)ccc1OCC(=O)NC1CC1`, the inhibition was -3.62% (inactive).

For `Cc1nc2cc(NC(=O)NCc3ccccc3)ccc2o1`, the inhibition was -6.2% (inactive).

Regarding `COc1ccc(C2C(C(C)=O)=C(O)C(=O)N2c2nccs2)cc1` (stereo not drawn), the inhibition was -3.06% (inactive).

Take `Cc1ccc(-c2nc(SCC(=O)Nc3ccccc3OC(F)F)c3c(C)c(C(=O)O)sc3n2)cc1`: the inhibition is 52% (active).

In the case of `CCOC(=O)N1CCN(C(c2cccnc2)c2ccc3cccnc3c2O)CC1` (stereo not drawn), the inhibition was 3.71% (inactive).

In the case of `COc1ccc(C2C(C(C)=O)=C(O)C(=O)N2CCc2c[nH]c3ccccc23)cc1` (stereo not drawn), the inhibition is 18.3% (active).

For the compound `CC(=O)Nc1ccc(SC[C@H](Cc2ccccc2)N2CC[C@@H](C)CCC2=O)cc1`, the inhibition is 2.41% (inactive).

Turning to `CN(C(=O)CN(CCO)CC(=O)N(C)C(C)(C)Cc1ccccc1)C(C)(C)Cc1ccccc1`, the inhibition was 21.1% (active).

Consider `Cc1ccc(CSc2nc(-c3ccccc3)c(C#N)c(=O)[nH]2)cc1`, for which the inhibition was 14.2% (inactive).

As to `CCc1ccc(CNC(=O)C2CC(=O)N(CCc3ccc(C)cc3)C2)cc1` (stereo not drawn), the inhibition is -3.41% (inactive).

Regarding `Cc1cc2oc(=O)cc(CN3CCN(S(=O)(=O)c4cccs4)CC3)c2cc1C(C)C`, the inhibition is -3.33% (inactive).

In the case of `C=CCNC(=O)CC12CC3CC(C1)CC(CC(=O)NCC=C)(C3)C2`, the inhibition was -3.18% (inactive).

Take `Cc1cnc(C(=O)N2CCCC(C(=O)c3ccc(C(F)(F)F)cc3)C2)cn1` (stereo not drawn): the inhibition was -4.22% (inactive).
